The list is not random: actives were taken first. Their share in the collection is about 4.1%.
AmpC detergent: blocks E. coli AmpC beta-lactamase in detergent assay. P00811. AmpC hydrolysis of nitrocefin, absorbance 480 nm, 0.01% Triton. Potency, µM (titrated, usually from 114 µM), usual class: inhibitors. 0.041% of 370,000 active; also: nearly all actives have a fitted effect of over 25% in size
Target sequence (P00811 whole entry, looked up): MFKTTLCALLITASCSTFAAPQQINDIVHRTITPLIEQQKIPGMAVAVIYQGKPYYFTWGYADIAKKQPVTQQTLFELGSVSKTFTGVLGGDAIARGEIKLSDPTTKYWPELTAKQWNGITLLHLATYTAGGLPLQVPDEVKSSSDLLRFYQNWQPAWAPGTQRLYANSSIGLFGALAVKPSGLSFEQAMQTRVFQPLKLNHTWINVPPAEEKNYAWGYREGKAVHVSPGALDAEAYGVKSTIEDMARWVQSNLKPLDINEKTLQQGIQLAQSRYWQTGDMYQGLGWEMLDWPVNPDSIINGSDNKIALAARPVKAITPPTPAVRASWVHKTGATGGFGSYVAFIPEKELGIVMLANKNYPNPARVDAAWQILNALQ
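20 mM phosphate pH 7.0 + 0.01% (detergent screen) or 0.0001% Triton X-100; 5.3 nM AmpC reagent; cpd preinc 15 min RT; nitrocefin (800 uM stock) to start; A480 q20 s × 4 min; Activity was normalised to no-enzyme and no-compound control wells.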
AmpC no deterg: inhibitors of E. coli AmpC beta-lactamase without detergent; 0.52% of 330,000 active; P00811; AmpC nitrocefin hydrolysis, absorbance 480 nm, 0.0001% Triton; AID 485341; Potency, µM (doses to about 57.1 µM), usual class: inhibitors; also: nearly all actives have a fitted effect of over 20% in size
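AmpC (5.3 nM in the dispensed reagent) in 20 mM phosphate pH 7.0 with 0.01% (detergent screen) or 0.0001% Triton X-100 was preincubated with compounds for 15 min at room temperature. Nitrocefin was then added from an 800 uM solution, and hydrolysis was followed at 480 nm.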
AMA1 RON2 block: inhibitors of Plasmodium falciparum AMA1-RON2 interaction | AlphaScreen AMA1-biotinylated RON2 peptide binding | Potency, µM (top dose mostly 58.2 µM), most hits filed as inhibitors | 0.2% of 360,000 active | AID 720542; also: nearly all actives have a fitted effect of over 45% in size
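AMA1 (3D7) with his tag at 25 nM final met compounds first, then biotinylated RON2 peptide at 25 nM; detection used donor plus acceptor beads, 10 µg/mL apiece, read by AlphaScreen after 30 min at room temperature.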
FMDV inh: blocks foot and mouth disease virus; FMDV antiviral cell-based qHTS; Potency, µM (series often up to 57.9 µM), usual class: inhibitors; 1.2% of 410,000 active; AID 1159524; calls by dose curve; tested in HEK293T cells; also: read-out not given here; nearly all actives have a fitted effect of over 45% in size
Sm TGR inh: S. mansoni TGR enzyme inhibition; Q962Y6; purified TGR, DTNB reduction, TNB absorbance 405 nm; Potency, µM (titrated, usually from 114 µM), usual class: inhibitors; 3% of 360,000 active; AID 485364; also: nearly all actives have a fitted effect of over 60% in size
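TGR 20 nM + NADPH 100 uM (dispensed conc.), cpd preinc 15 min RT; start with NADPH (500 uM addition) then DTNB (15 mM addition). Kinetic TNB absorbance, 405 nm filter. Four-parameter Hill fit across titration.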
Large screens that a line does not name were inactive. Unless noted, calls follow the shape of the dose curve; as a rule, active = well fitted curve in the direction sought with a large enough effect; inconclusive = small, poorly fitted or top-dose-only effect, or another doubt; inactive = no such curve, though single readings can be large; an effect the other way counts as inactive or inconclusive.

Cc1c(C(=O)NCCCN2CCCC2=O)cnn1-c1ncc2c(n1)-c1ccccc1CC2	none (no result: AmpC detergent, AmpC no deterg, AMA1 RON2 block, Sm TGR inh)
COc1cc(/C=C2/C(=O)c3cccc([N+](=O)[O-])c3C2=O)c(Br)cc1O	AMA1 RON2 block inconclusive, FMDV inh 3.5µM, Sm TGR inh 35µM
O=C(O)C1=C[C@@H](c2ccc3c(c2)OCO3)C[C@@H](OCc2ccc(CO)cc2)O1	none
COc1cc(CN2CCC(C(=O)NC3CCCC3)CC2)cc(OC)c1O	Sm TGR inh 8.9µM
CN1C(=O)C(C)(C)c2cc(S(=O)(=O)NCc3ccc(C(=O)Nc4ccc(Cl)cc4)cc3)ccc21	FMDV inh 32µM (no result: AmpC no deterg, AMA1 RON2 block)
COc1cc2c(cc1OC)CN(Cc1ccccc1)CC2	none
NC(=O)C1=C[C@H](c2ccc3c(c2)OCO3)C[C@H](OCc2ccc(CO)cc2)O1	Sm TGR inh 56µM
Cc1cc2c(c(-c3cnccn3)c1)OC(CNC(=O)c1cc(C(C)C)[nH]n1)C2 (stereo not drawn)	none (no result: AmpC detergent, AmpC no deterg, AMA1 RON2 block, Sm TGR inh)
Cc1c(Cl)cccc1NC(=O)Cn1nnc2sc3c(c2c1=O)CCCC3	none (no result: AmpC no deterg, AMA1 RON2 block)
Cc1c(C(=O)NCCCc2ccncc2)cnn1-c1nccc(-c2ccccc2F)n1	none (no result: AmpC detergent, AmpC no deterg, AMA1 RON2 block, Sm TGR inh)
COc1ccccc1N1CCN(Cc2ccc(F)cc2)CC1	none
COc1ccc(NC(=O)N2CCC(CN3CCCC3)CC2)c(OC)c1	none (no result: AmpC no deterg, AMA1 RON2 block)
COc1cc2c(cc1OC)CN(Cc1cc(OC)c(O)c(OC)c1)CC2	Sm TGR inh 8.9µM
CC1CN(CCC(=O)NCc2ccc3ncccc3c2)Cc2cc(Cl)ccc2O1 (stereo not drawn)	none (no result: AmpC detergent, AmpC no deterg, AMA1 RON2 block, Sm TGR inh)
COc1ccccc1N1CCN(Cc2ccc(SC)cc2)CC1	AmpC detergent inconclusive, AMA1 RON2 block 20µM
COc1ccc(NC(=O)C2CCCN(S(=O)(=O)c3cccnc3)C2)cc1OC (stereo not drawn)	none
CCOC(=O)C1=C(c2ccccc2)NC(=O)NC1c1ccc(O)c(OCC)c1 (stereo not drawn)	none
COc1cccc2cc(-c3csc(-c4ccc(Cl)cc4)n3)c(=O)oc12	none (no result: AmpC no deterg, AMA1 RON2 block)
O=c1oc2cc([N+](=O)[O-])ccc2nc1/C=C(O)/C=C/c1ccccc1	Sm TGR inh 35µM (no result: AMA1 RON2 block, FMDV inh)
CCc1ccc(CN2CCN(Cc3ccc(SC)cc3)CC2)cc1	AMA1 RON2 block 13µM, FMDV inh inconclusive
CC1CN(c2ccc(Cl)cc2)c2nc3c(c(=O)[nH]c(=O)n3C)n2C1 (stereo not drawn)	none
COc1ccc(CN2CCN(c3ccccc3F)CC2)cc1O	none
CSc1ccc(CN2CCSCC2)cc1	none
NC(=O)C1=C[C@@H](c2ccccc2)C[C@@H](OCc2ccc(CO)cc2)O1	Sm TGR inh 50µM
CC1CCN(C(=O)c2cc3c(=O)n(C)c4cc(Cl)ccc4c3s2)CC1	none (no result: AmpC no deterg, AMA1 RON2 block)
COC(=O)c1ccc(CNC(=O)C(C)N=C2NS(=O)(=O)c3ccccc32)cc1 (stereo not drawn)	AmpC detergent inconclusive
Cc1cc(NC(=S)Nc2ccc(C)c(Cl)c2)n[nH]1	Sm TGR inh 7.1µM
CCOc1ccc(C(C)=O)cc1COC(=O)C(C)N=C1NS(=O)(=O)c2ccccc21 (stereo not drawn)	Sm TGR inh 20µM
COc1ccc(OC)c(C2NC(=O)NC(C)=C2C(=O)Nc2ccc(F)cc2)c1 (stereo not drawn)	none (no result: AmpC no deterg, AMA1 RON2 block)
CN(C[C@H](Cc1ccccc1)N(C[C@H](c1ccccc1)N(CCc1ccccc1)N=O)N=O)N=O	Sm TGR inh 13µM
CCOc1cc(/C=C(\C#N)C(=O)Nc2ccc(C)cc2)ccc1OCc1cc(=O)n2nc(CC)sc2n1	none (no result: AmpC no deterg, AMA1 RON2 block)
CN(C[C@H](c1ccccc1)N(C[C@H](Cc1ccccc1)N(CCc1ccccc1)N=O)N=O)N=O	Sm TGR inh inconclusive
COc1cc(CN2CCC(C(=O)N3CCCC(C)C3)CC2)cc(OC)c1O (stereo not drawn)	Sm TGR inh 10µM (no result: FMDV inh)
COc1cc(CN2CCN(c3ccccc3F)CC2)cc(OC)c1O	Sm TGR inh 14µM
CCOC(=O)C1=C(c2ccccc2)NC(=O)NC1c1ccc(O)c(Cl)c1 (stereo not drawn)	FMDV inh 8.9µM
COc1ccccc1C(=O)Nc1ccc2c(c1)CC1(C(=O)N(C)C(=O)N(C)C1=O)C1CCCN21 (stereo not drawn)	Sm TGR inh 35µM
